From PubChem BioAssay AID1159580 (chemical genetic matrix, 2015)
“And” between values parts separate entries of the source, which are not always exact repeats. Equal entries are not always repeated. In all, about 5,500 compounds went through this assay and about 2,000 (36%) were called active. Inconclusive results (about 18%) are left out. No stated cut-off is given here; in the data, active means normalized growth mostly below about 0.91 (no sharp cut-off); inconclusive means no clear call, values can overlap the other calls; inactive means mostly above about 0.92. The list shows a part of the results.

Test: chemical genetic growth profiling, strain panel (AID 1159580);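 further: tested at 20 µM; growth read once vehicle control cultures reached saturation at 30 °C; 1 = growth at the plate median or of vehicle wells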
Settings: S. cerevisiae deletion strains, growth OD

Measured: normalized growth

CC(C)NCC(O)c1ccc2ccccc2c1 (stereo not drawn)
inactive: locus YAL013W, strain DEP1, stronger effect = lower value 1.02 | locus YAL021C, strain ccr4, stronger effect = lower value 0.992 | locus YAL026C, strain drs2, stronger effect = lower value 1.01 | locus YAL030W, strain snc1, stronger effect = lower value 1 | locus YBL061C, strain skt5, stronger effect = lower value 0.998 | locus YBR009C, strain hhf1, stronger effect = lower value 0.985 | locus YBR021W, strain FUR4, stronger effect = lower value 1.02 | locus YBR023C, strain chs3, stronger effect = lower value 1 | locus YBR171W, strain sec66, stronger effect = lower value 1 | locus YBR229C, strain ROT2, stronger effect = lower value 1.01 | locus YBR231C, strain swc5, stronger effect = lower value 0.99 | locus YBR279W, strain paf1, stronger effect = lower value 0.998 | locus YCL011C, strain gbp2, stronger effect = lower value 1 | locus YCL016C, strain dcc1, stronger effect = lower value 1 | locus YCL029C, strain bik1, stronger effect = lower value 0.999 | locus YCL061C, strain MRC1, stronger effect = lower value 1.01 | locus YCL069W, strain vba3, stronger effect = lower value 1 | locus YCR088W, strain abp1, stronger effect = lower value 1.01 | locus YDL005C, strain med2, stronger effect = lower value 0.999 | locus YDL035C, strain GPR1, stronger effect = lower value 1.02 | locus YDL040C, strain nat1, stronger effect = lower value 0.987 | locus YDL074C, strain BRE1, stronger effect = lower value 1.04 | locus YDL101C, strain DUN1, stronger effect = lower value 1.01 | locus YDL134C, strain PPH21, stronger effect = lower value 1.02 | locus YDL185W, strain tfp1, stronger effect = lower value 1 | locus YDL192W, strain arf1, stronger effect = lower value 1 | locus YDR001C, strain nth1, stronger effect = lower value 1 | locus YDR069C, strain doa4, stronger effect = lower value 0.987 | locus YDR101C, strain arx1, stronger effect = lower value 1.01 | locus YDR137W, strain rgp1, stronger effect = lower value 0.987 | locus YDR159W, strain sac3, stronger effect = lower value 0.971 | locus YDR162C, strain NBP2, stronger effect = lower value 1.03 | locus YDR195W, strain ref2 0.966 | locus YDR297W, strain sur2, stronger effect = lower value 0.998 | locus YDR318W, strain mcm21, stronger effect = lower value 0.992 | locus YDR334W, strain swr1, stronger effect = lower value 1 | locus YDR335W, strain msn5, stronger effect = lower value 0.999 | locus YDR388W, stronger effect = lower value 0.994 | locus YDR392W, strain spt3, stronger effect = lower value 0.918 | locus YDR502C, strain sam2, stronger effect = lower value 0.995 | locus YEL003W, strain gim4, stronger effect = lower value 1.01 | locus YEL037C, strain rad23, stronger effect = lower value 1 | locus YEL061C, strain CIN8 (second series), stronger effect = lower value 0.996 | locus YEL061C, strain CIN8, stronger effect = lower value 1 | locus YER015W, strain faa2, stronger effect = lower value 0.992 | locus YER016W, strain bim1, stronger effect = lower value 0.997 | locus YER110C, stronger effect = lower value 0.994 | locus YER111C, strain swi4, stronger effect = lower value 1 | locus YER155C, strain BEM2 (second series), stronger effect = lower value 0.998 | locus YER155C, strain BEM2, stronger effect = lower value 1.01 | locus YER167W, strain BCK2, stronger effect = lower value 1.01 | locus YFR010W, strain ubp6, stronger effect = lower value 1 | locus YGL078C, strain dbp3, stronger effect = lower value 0.992 | locus YGL086W, strain mad1, stronger effect = lower value 1 | locus YGL167C, strain pmr1, stronger effect = lower value 1 | locus YGL173C, strain kem1, stronger effect = lower value 0.999 | locus YGL227W, strain vid30, stronger effect = lower value 0.992 | locus YGL240W, strain doc1, stronger effect = lower value 0.995 | locus YGL248W, strain PDE1, stronger effect = lower value 1.01 | locus YGL253W, strain hxk2, stronger effect = lower value 0.998 | locus YGR135W, strain pre9, stronger effect = lower value 0.983 | locus YGR252W, strain gcn5, stronger effect = lower value 0.973 | locus YHR013C, strain ard1, stronger effect = lower value 0.952 | locus YHR027C, strain rpn1, stronger effect = lower value 1 | locus YHR030C, strain SLT2, stronger effect = lower value 1.01 and 1.02 | locus YHR079C, strain IRE1 (second series), stronger effect = lower value 0.99 | locus YHR079C, strain IRE1, stronger effect = lower value 1.02 | locus YHR094C, strain hxt1, stronger effect = lower value 0.99 | locus YHR129C, strain ARP1, stronger effect = lower value 1.02 | locus YHR142W, strain chs7, stronger effect = lower value 1 | locus YHR200W, strain rpn10, stronger effect = lower value 0.994 | locus YIL066C, strain RNR3, stronger effect = lower value 1.02 | locus YIL073C, strain SPO22, stronger effect = lower value 1.01 | locus YIL125W, strain kgd1, stronger effect = lower value 0.999 | locus YIR030C, strain dcg1, stronger effect = lower value 0.998 | locus YJL092W, strain hpr5, stronger effect = lower value 1.01 | locus YJL095W, strain BCK1 (second series), stronger effect = lower value 0.999 | locus YJL095W, strain BCK1, stronger effect = lower value 1.02 and 1.03 | locus YJL115W, strain asf1, stronger effect = lower value 0.996 | locus YJL129C, strain trk1, stronger effect = lower value 1.01 | locus YJL134W, strain LCB3, stronger effect = lower value 1 | locus YJL154C, strain vps35, stronger effect = lower value 0.992 | locus YJL164C, strain tpk1, stronger effect = lower value 1 | locus YJL166W, strain qcr8, stronger effect = lower value 1 | locus YJL168C, strain set2, stronger effect = lower value 0.991 | locus YJL187C, strain SWE1 (second series), stronger effect = lower value 1.03 | locus YJL187C, strain SWE1, stronger effect = lower value 1 | locus YJR043C, strain POL32, stronger effect = lower value 1.05
